In PubChem BioAssay (NCI):
Compounds without any hit were thinned out: in the full panel of roughly 79,000, 15% have a hit. Calls of active or inactive are those of the source. Cut-off read from the data, not from the text of the source: active = growth inhibition above about 70%; inactive = the rest.

Columns and labels:
[1] = NCI Yeast Anticancer Drug Screen. Data for the rad52 strain (AID 147);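 note: 0% = growth of vehicle-treated control cultures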; conditions: S. cerevisiae rad52 mutant growth inhibition, stronger effect = higher value
Method in brief: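 Inhibition of yeast growth, referenced to vehicle controls, was the measured output for a strain with defective DNA damage repair.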

[2] = NCI Yeast Anticancer Drug Screen. Data for the wt1 strain (AID 149);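 note: 0% = growth of vehicle-treated wt1 cultures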; conditions: S. cerevisiae wt1 strain (SPY 50644) growth inhibition, stronger effect = higher value
Method in brief: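 Compounds are added to wt1 yeast cultures. Growth is then measured. Inhibition is expressed relative to vehicle-treated controls.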

[3] = NCI Yeast Anticancer Drug Screen. Data for the rad50EPP+ strain (AID 151);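 note: 0% = growth of vehicle-treated control cultures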; conditions: S. cerevisiae rad50 mutant strain, stronger effect = higher value
Method in brief: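 Genetically defined yeast (rad50EPP+, DNA damage repair alteration) is grown with compound, and inhibition of growth is expressed relative to vehicle-treated controls.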

[4] = NCI Yeast Anticancer Drug Screen. Data for the mgt1 strain (AID 153); conditions: S. cerevisiae mgt1 mutant growth inhibition, stronger effect = higher value
Method in brief: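 In the mgt1 strain, test compounds were added and growth inhibition was determined relative to vehicle-treated controls.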

[5] = NCI Yeast Anticancer Drug Screen. Data for the rad50 strain (AID 155);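 note: 0% = growth of vehicle-only cultures of the same strain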; conditions: S. cerevisiae rad50 strain growth inhibition, stronger effect = higher value
Method in brief: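 Inhibition values express reduced yeast growth in compound-treated cultures relative to vehicle-treated controls.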

[6] = NCI Yeast Anticancer Drug Screen. Data for the mec2-1 strain (AID 157); conditions: S. cerevisiae mec2-1 strain, stronger effect = higher value
Method in brief: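 Each compound was tested on mec2-1 yeast, a strain altered in DNA damage repair or cell cycle control. Growth inhibition is reported relative to vehicle.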

[7] = NCI Yeast Anticancer Drug Screen. Data for the rad14 strain (AID 159);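 note: 0% = growth of vehicle-treated control cultures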; conditions: S. cerevisiae rad14 strain growth inhibition, stronger effect = higher value
Method in brief: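 A mutant yeast strain defective in DNA damage repair is treated with compound; inhibition of its growth is scored against untreated, vehicle-exposed cultures.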

[8] = NCI Yeast Anticancer Drug Screen. Data for the sgs1 mgt1 strain (AID 161);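 note: 0% = growth of cultures given vehicle only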; conditions: S. cerevisiae sgs1 mgt1 strain, stronger effect = higher value
Method in brief: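 Genetically altered yeast, compound exposure, growth inhibition relative to vehicle.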

[9] = NCI Yeast Anticancer Drug Screen. Data for the CLN2oe strain (AID 163);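 note: 0% = growth of vehicle-only control cultures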; conditions: S. cerevisiae CLN2oe strain, stronger effect = higher value
Method in brief: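 First, the altered yeast strain was treated with each compound; second, its growth was measured; finally, inhibition was derived by comparison with vehicle controls.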

[10] = NCI Yeast Anticancer Drug Screen. Data for the cln2 rad14 strain (AID 165);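 note: 0% = growth equal to vehicle treated cultures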; conditions: S. cerevisiae cln2 rad14 strain, stronger effect = higher value
Method in brief: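 Test compounds were added to cln2 rad14 yeast cultures; inhibition of growth was then determined by comparison with vehicle treatment.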

[11] = NCI Yeast Anticancer Drug Screen. Data for the bub3 strain (AID 167); conditions: S. cerevisiae bub3 mutant strain, stronger effect = higher value
Method in brief: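 Steps: expose the mutant yeast strain to compound; grow alongside vehicle-treated cultures; measure growth; express inhibition against the vehicle cultures.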

[12] = NCI Yeast Anticancer Drug Screen. Data for the wt2 strain (AID 169);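 note: 0% = growth of vehicle-treated yeast cultures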; conditions: S. cerevisiae wt2 strain growth inhibition, stronger effect = higher value
Method in brief: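 The panel's yeast strains carry defined changes in DNA repair or cell cycle genes. Each strain is grown with compound, and growth loss is scored relative to vehicle.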

[13] = NCI Yeast Anticancer Drug Screen. Data for the mlh1 strain (AID 171);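 note: 0% = growth of vehicle-treated control cultures of the same strain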; conditions: S. cerevisiae mlh1 strain growth inhibition, stronger effect = higher value
Method in brief: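 Inhibition values reflect reduced yeast growth in the presence of compound, referenced to vehicle controls, using a strain chosen for its alteration in DNA repair or cell cycle control.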

[14] = NCI Yeast Anticancer Drug Screen. Data for the sgs1 strain (AID 173);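 note: 0% = growth of vehicle-only control cultures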; conditions: S. cerevisiae sgs1 mutant, stronger effect = higher value
Method in brief: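 Vehicle-treated cultures served as reference for growth inhibition of a yeast strain altered in DNA damage repair or cell cycle control after compound exposure.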

[15] = NCI Yeast Anticancer Drug Screen. Data for the mlh1 rad18 strain (AID 175); conditions: S. cerevisiae mlh1 rad18 strain growth inhibition, stronger effect = higher value
Method in brief: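 Inhibition values reflect reduced growth of mutant yeast versus vehicle-treated controls following compound exposure; the mutations affect DNA damage repair.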

[16] = NCI Yeast Anticancer Drug Screen. Data for the rad18 strain (AID 177); conditions: S. cerevisiae rad18 mutant growth inhibition, stronger effect = higher value
Method in brief: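 Steps: expose repair-mutant yeast to compound; measure growth; express as inhibition relative to vehicle control.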

[17] = at 5.0 µM (retest, dose inferred, filed as 0.5)
[18] = at 50.0 µM (retest, dose inferred, filed as 5.0)

Measured: growth inhibition

N#CSc1ccc(S(N)(=O)=O)cc1
active: [5]; [18] 97% | [5]; at 100.0 µM 73% | [6]; [18] 95% | [8]; [18] 85% | [10]; [18] 82% | [11]; [18] 86% | [11]; at 50.0 µM 75.8% | [11]; at 100.0 µM 79% | [15]; [18] 98% | [16]; at 100.0 µM 81%
inactive: [1]; at 1.2 µM -51% | [1]; at 3.7 µM -48% | [1]; at 11.0 µM -51% | [1]; at 33.0 µM -1% | [1]; at 100.0 µM 64% | [2]; at 1.2 µM -43% | [2]; at 3.7 µM -50% | [2]; at 11.0 µM -31% | [2]; at 33.0 µM -9% | [2]; at 100.0 µM 53% | [3]; at 1.2 µM -67% | [3]; at 3.7 µM -50% | [3]; at 11.0 µM -91% | [3]; at 33.0 µM -86% | [3]; at 100.0 µM -14% | [4]; at 1.2 µM -81% | [4]; at 3.7 µM -91% | [4]; at 11.0 µM -44% | [4]; at 33.0 µM -62% | [4]; at 100.0 µM 46% | [5]; at 1.2 µM -55% | [5]; at 3.7 µM -39% | [5]; [17] 51% | [5]; at 11.0 µM -36% | [5]; at 33.0 µM 17% | [5]; at 50.0 µM 56.9% | [6]; at 1.2 µM -84% | [6]; at 3.7 µM -60% | [6]; [17] 51% | [6]; at 11.0 µM -37% | [6]; at 33.0 µM -2% | [6]; at 50.0 µM 47.6% | [6]; at 100.0 µM 63% | [7]; at 1.2 µM -36% | [7]; at 3.7 µM -43% | [7]; at 11.0 µM -51% | [7]; at 33.0 µM -30% | [7]; at 100.0 µM 3% | [8]; [17] 0% | [8]; at 50.0 µM 62.1% | [9]; at 1.2 µM -27% | [9]; at 3.7 µM -13% | [9]; at 11.0 µM 2% | [9]; at 33.0 µM 29% | [9]; at 100.0 µM 66% | [10]; [17] 64% | [10]; at 50.0 µM 41.4% | [11]; at 1.2 µM -23% | [11]; at 3.7 µM -37% | [11]; [17] 5% | [11]; at 11.0 µM -17% | [11]; at 33.0 µM 37% | [12]; at 1.2 µM -48% | [12]; at 3.7 µM -45% | [12]; at 11.0 µM -32% | [12]; at 33.0 µM -25% | [12]; at 100.0 µM 50% | [13]; at 1.2 µM -65% | [13]; at 3.7 µM -44% | [13]; at 11.0 µM -33% | [13]; at 33.0 µM 8% | [13]; at 100.0 µM 64% | [14]; at 1.2 µM -68% | [14]; at 3.7 µM -67% | [14]; at 11.0 µM -21% | [14]; at 33.0 µM 9% | [14]; at 100.0 µM 65% | [15]; [17] 40% | [15]; at 50.0 µM 59.1% | [16]; at 1.2 µM -47% | [16]; at 3.7 µM -45% | [16]; at 11.0 µM -57% | [16]; at 33.0 µM 28%
